POLK inh – blocks human DNA polymerase kappa activity; Q9UBT6; purified Pol kappa, fluorescent DNA synthesis assay, 10 min; Potency, µM (titrated, usually from 107 µM), for the others: at the top dose activity, negative = inhibition, usual class: inhibitors; actives 0.53% (n = 400,000); note: % is set by controls: 0 for no effect and ±100 for the full control effect
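Inhibition of 10 nM Pol kappa is measured by a fluorescent read-out at 0 and 10 min following addition of 50 nM substrate (final), with a 15-min room-temperature compound preincubation.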
Pol iota inh – blocks human DNA polymerase iota activity; Pol iota fluorescent replication assay, 10 min; actives 1% (n = 390,000); AID 588590; Potency, µM (titrated, usually from 115 µM), without a hit: top-dose activity, negative = inhibition, actives largely listed as inhibitors; Q9UNA4
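Pol iota at 10 nM preincubated 15 min with compounds at room temperature; reaction started with fluorescent substrate, 50 nM final. Fluorescence read kinetically at 0 and 10 min; buffer-only wells as negative control.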
Pol eta inh – blocks human DNA polymerase eta activity | recombinant Pol eta, fluorescent DNA replication assay | actives 1.2% (n = 390,000) | Q9Y253 | AID 588591 | Potency, µM (series often up to 114 µM), inactives show top-dose activity change, negative = inhibition, usual class: inhibitors; note: % is set by controls: 0 for no effect and ±100 for the full control effect
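Pol eta (10 nM) was preincubated with compounds for 15 min at room temperature, after which fluorescent replication substrate (50 nM final) was added to start the reaction. Fluorescence was read kinetically at 0 and 10 min.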
GLS inhibitor – blocks human kidney-isoform glutaminase activity. O94925. GLS enzymatic activity, qHTS titration. Potency, µM (doses to about 45.5 µM), for the others: top-dose activity change, negative = inhibition, actives largely listed as inhibitors. actives 0.21% (n = 410,000). AID 624170; note: % is set by controls: 0 for no effect and ±100 for the full control effect
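Read-out is an Amplex red fluorescence increase coupled through glutamate oxidase and HRP, measured before and after 30 min room-temperature incubation. hKGA is in 45 mM KH2PO4 (pH 8.2) with 0.02% Tween-20; glutamine added as 1mM solution.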
APE1 inh – inhibitors of human APE1 endonuclease; Potency, µM (doses to about 65.8 µM), inactives show at the highest dose activity change, negative = inhibition, actives largely listed as inhibitors; actives 0.35% (n = 350,000); P27695; recombinant APE1, TAMRA/BHQ-2 abasic DNA cleavage fluorescence;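 note: plate controls were vehicle for no effect and reference inhibitor for full effect; nearly all actives have a fitted effect of over 55% in size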
Target sequence (P27695 whole entry, looked up): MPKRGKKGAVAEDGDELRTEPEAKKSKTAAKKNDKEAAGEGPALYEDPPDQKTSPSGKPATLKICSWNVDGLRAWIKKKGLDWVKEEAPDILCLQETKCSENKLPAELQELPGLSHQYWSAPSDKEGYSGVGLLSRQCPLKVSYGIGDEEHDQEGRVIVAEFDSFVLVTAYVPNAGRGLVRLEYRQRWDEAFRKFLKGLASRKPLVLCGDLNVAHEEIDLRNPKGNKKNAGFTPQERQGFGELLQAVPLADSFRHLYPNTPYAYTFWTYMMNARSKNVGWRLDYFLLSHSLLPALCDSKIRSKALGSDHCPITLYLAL
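0.75 nM APE1 + cpd, 15 min RT; start w/ 50 nM TAMRA/BHQ-2 THF-abasic dsDNA; kinetic fluor 525/598 nm ×3 reads @60 s; Δ(read3−read1); normalized to DMSO and NSC13755 control wells.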
Pol beta inh – DNA polymerase beta (human) inhibition. actives 1.3% (n = 340,000). Potency, µM (doses to about 114 µM), inactives show at the highest dose activity change, negative = inhibition, actives largely listed as inhibitors. Pol beta primer extension/strand displacement, fluorescence kinetic. P06746; note: % is set by controls: 0 for no effect and ±100 for the full control effect
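Enzyme-only controls used 10 nM Pol beta; buffer lacking enzyme served as negative control. Compound preincubated 15 min, then 50 nM substrate added; 0 and 10 min reads at room temperature.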
* hit, by the source's call; ? = inconclusive; nt = no result shown; [ ] = remark or other dose. Shown are actives, neighbours in structure and some others; about 2.4% of the full set was active somewhere. Calls come from the whole dose curve; as a rule, active = well fitted curve in the direction sought with a large enough effect; inconclusive = small, poorly fitted or top-dose-only effect, or another doubt; inactive = no such curve, though single readings can be large; an effect the other way counts as inactive or inconclusive. Potency is the fitted concentration of half-maximal effect.

SMILES | POLK inh | Pol iota inh | Pol eta inh | GLS inhibitor | APE1 inh | Pol beta inh
COc1ccc(N=Cc2cc(Cc3ccccc3Cl)cc([N+](=O)[O-])c2O)cc1OC | -15.8% | ? | 28.2µM* | ? | -1.8% | 0.6%
Cc1ccc(C(=O)Oc2coc(CSc3nnc(NC(=O)c4cccs4)s3)cc2=O)cc1 | ? | ? | ? | -2.0% | 2.6% | 25.1µM*
O=C(C1=C[C@@H](c2ccc(C(F)(F)F)cc2)C[C@@H](OCCCCO)O1)N1CCCCCCC1 | -12.1% | -1.0% | -9.6% | 0.8% | nt | nt
CCCC(=O)c1cc(O)c(O)cc1O | nt | nt | nt | -46.1%[99.4 µM] | 0.891µM* | nt
CC(C)C(NC(=O)/C(=C/c1ccco1)NC(=O)c1ccc(Br)o1)C(=O)O (stereo unspecified) | ? | ? | 20µM* | ? | 9.6% | 39.8µM*
Cc1cc(C)c(S(=O)(=O)N(CC(=O)NCc2cccnc2)C2CCCCC2)c(C)c1 | -8.8% | 89.1µM* | -5.9% | -1.6% | 0.7% | -26.6%
Cc1cc(C(F)(F)F)n(-c2nc(C(=O)N/N=C/c3ccc(F)cc3)cs2)n1 | -12.7% | 89.1µM* | -11.0% | -21.6% | -2.5% | 1.5%
COc1ccc(CN2C[C@H]3CON(C)[C@H]3C[C@H]2c2ccc(-c3ccccc3)cc2)cc1 | nt | nt | nt | 11.8% | nt | nt
N#CC1=C(N)n2c(s/c(=C\c3ccco3)c2=O)=C(C#N)C1c1ccco1 (stereo unspecified) | 22.4µM* | 7.94µM* | 3.16µM* | 11.2µM* | 7.08µM* | 7.08µM*
CC1=NN(c2ccc(S(=O)(=O)O)cc2Cl)C(=O)C1 | -14.4% | ? | ? | -12.0% | -10.7% | -3.4%
Cc1ccccc1N=Cc1cc2c(cc1[N+](=O)[O-])OCO2 | -11.1% | 31.2% | -15.0% | 28.4% | 2.4% | 10.6%
COc1ccccc1C(=O)NCC1(N2CCN(C)CC2)CCCCC1 | -10.9% | 4.7% | -7.8% | 12.4% | nt | 0.3%
CC(C)c1ccc(NC(=O)Cn2c(=O)oc3cc(S(=O)(=O)N4CCCC4)ccc32)cc1 | -5.2% | 1.7% | -9.6% | -28.5% | nt | -8.8%
O=C(c1ccccc1)c1c(O)cc(-c2ccccc2)oc1=O | -17.3% | -5.0% | -9.5% | 11.9% | -4.9% | 15.8µM*
Cc1cc(C)nc(NN2C(=O)/C(=C/c3ccccc3)SC2=S)n1 | -4.0% | -15.7% | -10.4% | -8.2% | 0.0% | 6.4%
CN(C)c1cc(Nc2ccc(O)cc2)c([N+](=O)[O-])c2nonc12 | 2.4% | -13.1% | -11.5% | -1.8% | 11.1% | 1.1%
O=C1CC(c2ccco2)Sc2nc3ccccc3n21 (stereo unspecified) | 50.1µM* | 20µM* | 7.5% | 8.3% | 0.0% | -2.1%
Cn1c(=O)c2c(nc(Cl)n2Cc2ccncc2)n(C)c1=O | -5.5% | 15.2% | -2.9% | 13.5% | 8.8% | 5.2%
O=C(O)COc1ccc(/C=C/C(=O)c2ccc3ccccc3c2)cc1 | -13.4% | 17.8µM* | 25.1µM* | -13.2% | 1.8% | -11.3%
O=C(NC(Cc1ccccc1)C(=O)O)/C(=C/c1ccc([N+](=O)[O-])cc1)NC(=O)c1ccc(Br)o1 (stereo unspecified) | -0.5% | 57.3% | -14.3% | 15.8% | 26.1% | 1.7%
c1ccc2c(c1)OCC(c1nn3c(Cn4nnc5ccccc54)nnc3s1)O2 (stereo unspecified) | ? | 50.1µM* | ? | -21.3% | ? | ?
Nc1cc(Cl)ccc1N1CCCCC1 | -15.8% | 7.6% | -17.0% | 10.5% | -1.4% | -7.0%
CC(C)CCOc1ccc(C(CC(N)=O)C(=O)O)cc1 (stereo unspecified) | -2.1% | 6.4% | -13.6% | 6.0% | 2.2% | 12.2%
Cc1ccccc1NC(=O)Cc1nc(COC(=O)c2ccc(S(C)(=O)=O)c([N+](=O)[O-])c2)cs1 | -9.7% | ? | 22.4µM* | 1.6% | 21.3% | nt
CCc1c(C(=O)Nc2ccccc2)c(C)[nH]c(=S)c1C#N | 0.8% | 1.6% | -7.0% | 11.2µM* | -0.8% | ?
SMILES | POLK inh | Pol iota inh | Pol eta inh | GLS inhibitor | APE1 inh | Pol beta inh
CCc1cccc(C)c1NC(=O)C1CCN(S(=O)(=O)c2cccc3nonc23)CC1 | ? | 89.1µM* | -0.7% | -2.6% | nt | ?
CN(C)c1ccc(/C=C2\CCC/C(=C\c3ccccc3)C2=O)cc1 | 0.7% | ? | ? | 22.1% | 0.2% | 0.5%
O=C1NC(=Nc2ccc(O)cc2)S/C1=C\C=C\c1ccco1 | -44.2% | ? | 31.6µM* | 7.3% | ? | 20µM*
CC(=O)N1CCN(c2ccnc3cc(Cl)ccc23)CC1 | -15.3% | 40.6% | -16.5% | 4.7% | 5.5% | 6.7%
O=C(CSc1ncccn1)NC(=O)NCc1ccco1 | -13.6% | 79.4µM* | -11.2% | -1.3% | ? | ?
CCC(C(=O)NCc1ccc(C)cc1)c1ccccc1 (stereo unspecified) | -1.1% | -10.7% | -20.4% | -7.8% | 14.8% | -2.7%
O=C(/C=C/c1ccc(O)c([N+](=O)[O-])c1)c1ccc2ccccc2c1 | -3.6% | ? | 22.4µM* | 1.4% | -1.7% | ?
O=C(Nc1ccncc1)Nc1cccc(Cl)c1 | 5.4% | 4.6% | 10.3% | 2.5% | -0.2% | 24.4%
CN(CC(=O)NCc1ccccn1)S(=O)(=O)c1ccccc1 | -0.3% | 14.6% | -6.7% | 5.7% | -4.7% | 31.6%
C[C@@H]1C=C(C(=O)N2CCN(Cc3ccc4c(c3)OCO4)CC2)O[C@H](OCCCCO)C1 | -42.3% | 2.8% | -17.0% | 3.0% | -0.4% | -18.6%
Cc1ccc(C2c3[nH]c4ccccc4c3CCN2C(=O)CSCc2ccc(F)cc2)cc1 (stereo unspecified) | -7.7%[60.1 µM] | 2.4% | -7.4% | -1.9% | nt | 0.9%
CCc1ccccc1NC(=O)Cn1nnc(C(=O)NCc2ccccc2Cl)c1N | ? | 89.1µM* | -15.4% | -5.8% | nt | 70.8µM*
Cc1ccc(/C=N/Nc2cc(C)nc(NCc3ccccc3)n2)cc1 | -13.4% | 6.2% | -10.7% | 8.4% | 1.9% | -8.1%
COc1cccc(-n2nnc3c(=O)n(CC(=O)Nc4ccc(C)cc4)cnc32)c1 | -12.3% | -10.5% | -19.1% | 4.9% | -3.6% | -24.9%
O=C(NCc1ccco1)c1cccc2c1C(=O)c1ccc(N3CCC(Cc4ccccc4)CC3)cc1S2(=O)=O | -29.0% | -4.4% | -14.2% | -3.8% | -12.9% | nt
CCOC(=O)Cc1csc(NC(=O)NC2(C(F)(F)F)Oc3ccc(Cl)cc3O2)n1 (stereo unspecified) | -11.5% | 3.9% | -13.9% | ? | 1.5% | 0.0%
Cc1cccc(Nc2ncnc3ccc(Br)cc23)c1 | -7.5% | -14.5% | -9.3% | 4.3% | -0.5% | -2.0%

High-throughput results (PubChem)
